# Measured values reported in paper PMC4336329 (PLoS ONE, 2015).
# About 14,000 (4.5%) of roughly 310,000 compounds showed an effect of 50% or more. The effect is printed as a negative number. The entries come from a sample that favours strong results as a whole.
# Molecular target: human ether-à-go-go-related gene (hERG) potassium channel (human, UniProt Q12809)
# Assay: primary screen, population patch clamp on CHO cells stably expressing hERG; higher = less effect of the substance
# 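Note: peak tail current of the secondary pulse compared with the same well before compound.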
# Sequence of human ether-à-go-go-related gene (hERG) potassium channel (Q12809 whole entry, looked up): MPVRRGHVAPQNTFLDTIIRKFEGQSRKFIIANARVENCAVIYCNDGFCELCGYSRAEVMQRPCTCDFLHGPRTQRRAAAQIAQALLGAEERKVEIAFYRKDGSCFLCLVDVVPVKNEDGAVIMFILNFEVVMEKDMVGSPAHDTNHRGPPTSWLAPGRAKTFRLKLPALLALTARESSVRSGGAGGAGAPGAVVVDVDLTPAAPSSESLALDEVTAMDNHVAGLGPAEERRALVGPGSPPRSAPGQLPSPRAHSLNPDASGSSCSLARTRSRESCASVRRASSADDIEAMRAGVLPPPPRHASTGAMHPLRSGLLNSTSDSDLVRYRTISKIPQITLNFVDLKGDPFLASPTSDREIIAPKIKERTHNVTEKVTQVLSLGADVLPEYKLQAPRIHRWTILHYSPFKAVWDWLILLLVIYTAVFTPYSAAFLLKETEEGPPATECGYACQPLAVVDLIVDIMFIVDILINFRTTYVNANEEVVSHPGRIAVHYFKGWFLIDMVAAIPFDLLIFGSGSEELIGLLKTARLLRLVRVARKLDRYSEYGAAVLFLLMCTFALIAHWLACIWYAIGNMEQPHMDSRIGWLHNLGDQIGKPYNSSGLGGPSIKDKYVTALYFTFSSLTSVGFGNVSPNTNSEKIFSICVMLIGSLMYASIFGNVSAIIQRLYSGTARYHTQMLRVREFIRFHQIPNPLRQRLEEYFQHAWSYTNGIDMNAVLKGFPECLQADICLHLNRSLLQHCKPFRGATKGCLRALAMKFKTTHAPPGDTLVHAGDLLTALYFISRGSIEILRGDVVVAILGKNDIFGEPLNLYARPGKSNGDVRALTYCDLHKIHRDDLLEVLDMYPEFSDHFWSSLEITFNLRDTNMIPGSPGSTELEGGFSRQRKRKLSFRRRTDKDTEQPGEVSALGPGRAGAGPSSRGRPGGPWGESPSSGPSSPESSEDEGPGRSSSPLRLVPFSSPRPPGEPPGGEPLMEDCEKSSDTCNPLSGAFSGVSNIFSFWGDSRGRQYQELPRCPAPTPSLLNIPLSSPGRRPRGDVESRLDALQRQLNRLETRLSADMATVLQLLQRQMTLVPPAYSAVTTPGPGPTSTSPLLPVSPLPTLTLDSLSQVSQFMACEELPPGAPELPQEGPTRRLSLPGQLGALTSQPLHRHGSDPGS
row,Compound,"hERG current change (%, negative = inhibition) at 10uM [%]"
1,CS(=O)(=O)c1ccc2nc(NC(=O)C3CC(=O)N(c4ccccc4)C3)sc2c1 (stereo not shown),-4.25
2,CCOC(=O)C1(Cc2ccc(OC)cc2)CCN(C(=O)CCc2cnccn2)CC1,-7.37
3,CC(C)(C)c1ccc(NC(=O)COc2ccc(-n3ccnc3)cc2)cc1,-56.5
4,CCN(CC1COc2ccccc2O1)C(=S)NC1CC2CCC1C2 (stereo not shown),1.34
5,Cc1cc(C)nc(N(C#N)Cc2ccc(Br)cc2)n1,4.33
6,CN1C(=O)C(=Cc2ccc(N3CCCCCC3)o2)C(=O)N(C)C1=S,6.46
7,O=C(c1ccccc1)c1cccn1CC(=O)N1CCN(C2CCCCC2)CC1,-52.6
8,Cc1cc(C)cc(NC(=O)N2CCC(C(=O)c3ccc(F)cc3)CC2)c1,-77.7
9,O=C1C(c2ccc(F)cc2)N(C2CCCCC2)C(=O)CN1C1CCCC1 (stereo not shown),-34.1
10,COc1cc(CNS(=O)(=O)CCl)cc(OC)c1OC,12.7
11,CCOC(=O)C1CCCN(Cc2nc(N)nc(Nc3ccc(C)cc3)n2)C1 (stereo not shown),-69.5
12,CC(C)(C)C(=O)Nc1ccc(NC(=O)C(C)(C)C)cc1,-6.63
13,O=C(NCCn1cccn1)C1CCC(=O)N(CCc2ccc(Cl)cc2)C1 (stereo not shown),5.51
14,COc1cc2c(cc1OC)C(C)N(C(=O)/C=C/c1cc(OC)c(OC)c(OC)c1)CC2 (stereo not shown),7.57
15,Cc1cc(C)nc(N(C#N)Cc2ccccc2C)n1,-51.4
16,Cc1cc(N2CCN(c3ccccc3)CC2)nc(-c2ccccc2O)n1,6.15
17,CN(C)CCCN(C(=O)c1ccco1)c1nc2ccc(Br)cc2s1.Cl,-71.8
18,Cc1cc(NC(=O)CSc2nc3c(cc2C#N)CCC3)no1,26.7
19,O=C1CCC/C(=N/NC(=O)c2sc3ccccc3c2Cl)C1,5.82
20,O=C(N/C=C/c1ccccc1)Nc1ccc(Cl)cc1,10.3
21,Cc1cccc(C(=O)NCCN2CCN(c3ccccc3)CC2)c1.Cl,-37.1

row,Compound,"hERG current change (%, negative = inhibition) at 10uM [%]"
1,O=C(NNS(=O)(=O)c1ccc([N+](=O)[O-])cc1)C(=O)Nc1cccc(C(=O)O)c1,11.9
2,CCC1CCCCN1C(=O)CSc1nnc(-c2ccco2)o1 (stereo not shown),4.11
3,CCCN(Cc1ccco1)S(=O)(=O)c1ccc(OC)c(OC)c1,0.00658
4,Brc1cccc(Cn2c(-c3cncs3)nc3ccccc32)c1,-10.5
5,COc1ccc(S(=O)(=O)n2cnc3ccccc32)cc1OC,12.4
6,O=C(O)C1CC(=O)N(CCc2ccc(F)cc2)C1 (stereo not shown),-8.39
7,CN(C)C(CNc1ncnc2sc3c(c12)CCCCC3)c1ccco1 (stereo not shown),-35.4
8,CCOc1ccc(Nc2cc(C)nc3c(C)cccc23)cc1,-45.6
9,CCn1cc(C(=O)O)c(=O)c2cc3c(cc21)OCO3,20.5
10,O=C(CSc1ccc(Cl)cc1)N1CCN(c2ccc(Cl)cc2[N+](=O)[O-])CC1,-61.5
11,Clc1cccc(CN2CCC(Cc3ccccc3)CC2)c1,-27.9
12,COc1ccc(CCNC(=O)C2CCN(C(=O)c3ccc(Cl)cc3)CC2)cc1OC,2.77
13,CC(=O)c1cccc(NC(=O)COc2cc3oc(=O)c(CC(C)O)c(C)c3cc2Cl)c1 (stereo not shown),-57.7
14,CC(=O)c1ccc(S(=O)(=O)NCCC(=O)OCC(=O)N2CCCC2=O)cc1,-7.6
15,N#CC[C@H](Cc1ccccc1)N1CCN(CCc2ccccc2)CCC1=O,16.5
16,CC(C)(C)c1ccc(/C=C/C(=O)NCCCn2ccnc2)cc1,-46.5
17,OCCC1CN(Cc2ccc(F)cc2Cl)CCN1CCc1ccccc1 (stereo not shown),-67.4
18,Cc1cccc(OCC(O)CN2C(C)(C)CC(O)CC2(C)C)c1 (stereo not shown),-33.2
19,CC(C)(CN1CCC(Cc2ccccc2)CC1)NS(=O)(=O)c1ccccc1.O=C(O)C(=O)O,-60.8
20,CSc1ccccc1C(=O)N1CCCCC1,-9.98
21,CCn1c(CN2CCN(CCO)CC2)nc2ccccc21,5.04

row,Compound,"hERG current change (%, negative = inhibition) at 10uM [%]"
1,c1ccc(Cc2nnc3sc(-c4ccccn4)nn23)cc1,-6.6
2,CC1(/[N+]([O-])=C/c2ccccc2F)CCCCC1=O (stereo not shown),25.2
3,Cc1cc(C(F)(F)F)nn1Cc1ccc(C(=O)NCc2ccco2)o1,5.14
4,[O-][n+]1onc2c1CCC1N(O)C(c3ccccc3)CC21O (stereo not shown),14.7
5,CCn1nc(NS(=O)(=O)c2ccc([N+](=O)[O-])cc2)c2cc3ccccc3nc21,19.3
6,CN(CC(=O)Nc1ccccc1Br)C(=O)c1cc(S(=O)(=O)N(C)C)ccc1N1CCCC1,-8.64
7,O=C(NCCc1ccccc1)c1ccco1,0.15
8,Cc1cccc(-c2nn(-c3ccccc3)cc2C(=O)N2CCN(C3CCS(=O)(=O)C3)CC2)c1 (stereo not shown),-36.6
9,COCCN(CCOC)c1nc(-c2ccc(C)cc2)nc2ccccc12.Cl,-65.4
10,C/C(Cn1nnc2ccccc21)=N/OC(=O)c1c(F)cccc1F,12.5
11,O=C(CCS(=O)(=O)Cc1ccccc1)N1CCN(Cc2ccccc2)CC1,-22.1
12,Cc1cc(C)c2nc3nc(C)cc(C)c3c(N)c2c1,-65.5
13,COC(=O)c1ccc(NC2=C(Cl)C(=O)OC2OC(=O)c2ccccc2)cc1 (stereo not shown),-22.5
14,O=C(O)C(=O)O.c1cncc(CNCCc2ccc3c(c2)OCO3)c1,8.84
15,CN(C)C1=NC[C@H](Cc2ccccc2)N1CCCC1CCCCC1,-70.8
16,Cc1ccc(S(=O)(=O)N2CCN(CC(=O)N/N=C/c3ccco3)CC2)cc1,-33
17,CCN(CC)CCCn1c(=S)[nH]c2ncccc2c1=O,-15.9
18,CC(C)Oc1ccc(-c2nc(NCC3CCCO3)c3ccccc3n2)cc1 (stereo not shown),-27.4
19,COc1ccc(NC(=O)/C=C/c2ccc(OC(F)F)cc2)cn1,-24.7
